The values below come from ChEMBL document CHEMBL3988442, “University of Dundee, Small-Polar-MMV Screening Library” (2021).

Among all 69,000 compounds or so, about 420 (0.61%) showed an effect of 50% or more. For the sample, strong results were picked, then their nearest neighbours and some compounds at random.

The target in the assay is T1, Histidine--tRNA ligase (Leishmania infantum) (UniProt A4I591).
T1 sequence (whole entry): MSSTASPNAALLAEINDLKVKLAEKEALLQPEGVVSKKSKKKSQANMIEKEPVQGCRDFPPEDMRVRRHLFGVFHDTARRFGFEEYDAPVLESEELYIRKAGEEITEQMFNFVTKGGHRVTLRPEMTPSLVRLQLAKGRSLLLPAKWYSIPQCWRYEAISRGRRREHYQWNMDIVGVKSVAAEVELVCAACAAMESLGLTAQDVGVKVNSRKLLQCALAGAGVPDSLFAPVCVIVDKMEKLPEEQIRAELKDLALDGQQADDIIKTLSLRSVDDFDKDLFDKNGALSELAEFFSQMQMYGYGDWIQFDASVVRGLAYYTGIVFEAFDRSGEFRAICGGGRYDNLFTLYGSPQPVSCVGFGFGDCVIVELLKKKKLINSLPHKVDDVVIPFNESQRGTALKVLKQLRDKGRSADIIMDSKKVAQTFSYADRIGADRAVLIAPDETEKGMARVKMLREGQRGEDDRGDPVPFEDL
The assay is described as follows: Leishmania infantum Histidine tRNA synthetase (LdHisRS). The arrangement: scale not given: in the data most compounds retested in dose-response had high values. It counts as functional. The following applies: 30 µM.
Consider `CCOc1c(Cl)cc(Cl)cc1CNCCCn1ccnc1`, for which the Percent Effect amounted to 58.3%.

Regarding `CN(C)C(=O)[C@@H]1CCO[C@@H]2CCN(c3ncccn3)C[C@@H]21`, the Percent Effect worked out at 0%.

Regarding `CC(=O)N1CCN(C(=O)CNc2ccc3ncsc3c2)CC1`, the Percent Effect worked out at 58.8%.

In the case of `Cc1ccc(N2CCCC3(COCCN(c4nccs4)C3)C2)nn1` (stereo not given), the Percent Effect amounted to 11.4%.

Regarding `CN1C[C@@H]2CN(C(=O)NCc3cccc(F)c3)CCC[C@]2(C(=O)O)C1`, the Percent Effect was found to be 6%.

Consider `COc1ccccc1C1(CNc2nnc(C)c(C)c2C#N)CCOCC1`, for which the Percent Effect came to 37%.

`O=C(c1ccncc1)N1C[C@@H]2CCN(c3cccnc3)C[C@@H]2C1`: the Percent Effect amounted to 23.5%.

As to `CN(CCCOc1ccccc1Cl)C(=O)CN1CCNC1=O`, the Percent Effect turned out to be 24.8%.

With `O=C(c1cc(-c2ccco2)cs1)N1CCCC1`, the Percent Effect came out at 55%.

As to `CN1[C@H](CN2CCCC2)C[C@@H]2CN(Cc3ccoc3)CC[C@@H]21`, the Percent Effect is 6.84%.

`CO[C@@H]1CC[C@H]2[C@H]1OCCN2C(=O)C1CCOCC1`: the Percent Effect turned out to be 23.1%.

Turning to `CC(C(=O)NCc1ccc(N2CCNC(=O)C2)cc1)n1cncn1` (stereo not given), the Percent Effect is 52%.

Turning to `COCC(=O)N1CC[C@]2(O)CCN(Cc3cccnc3OC)C[C@@H]2C1`, the Percent Effect was 17.1%.

Consider `Cn1cc(CN2CC[C@H]3O[C@H](C(=O)NCc4ccco4)CC[C@H]32)cn1`, for which the Percent Effect was 9.43%.

For the compound `COc1cc(F)c(S(=O)(=O)Nc2cnc(O)cc2C)cc1OC`, the Percent Effect is 97.6%.

Consider `Cc1cc(C(=O)N2C[C@@H]3COC[C@]3(CN(C)C)C2)sc1C`, for which the Percent Effect was -39.3%.

`Cc1nnc(NCc2ccccc2S(=O)(=O)N(C)C)c(C#N)c1C`: the Percent Effect was 22%.

With `Cc1ccc(C(F)(F)F)cc1NCC(=O)Nc1c(C)nn(C)c1C`, the Percent Effect is 17.8%.

`Cc1noc(C)c1CNc1cccc(C(=O)N2CCCC(O)C2)c1` (stereo not given): the Percent Effect came to 27.4%.

Take `Cc1nc(CO[C@H]2CN(Cc3cccs3)[C@@H]3COC[C@H]23)cs1`: the Percent Effect was determined as 8.06%.

On to `CO[C@H]1CN(C(=O)c2ccc[nH]2)[C@@H]2COC[C@H]12`, for which the Percent Effect is -140%.

Turning to `CC(C)c1n[nH]c(C(=O)Nc2ccccn2)c1Br`, the Percent Effect came out at 0%.

For `O=C(c1ccoc1)N1C[C@@H]2OCCN(c3ncccn3)[C@@H]2C1`, the Percent Effect amounted to 15.3%.

Consider `O=C1CC(c2ccco2)c2sc(C(=O)O)c(-c3ccccc3)c2N1` (stereo not given), for which the Percent Effect stood at 91.4%.

On to `NCC1CCN(C2CCN(c3ccc(-c4ccco4)cc3)CC2)C1` (stereo not given), for which the Percent Effect was found to be 64.3%.

For `CS(=O)(=O)N1C[C@@H]2CC[C@H](C1)N(C(=O)Cn1ccc3ccccc31)C2`, the Percent Effect worked out at 11.6%.

Regarding `Cc1noc(C)c1CNc1cccc(C(=O)N(C)c2ccccc2)c1`, the Percent Effect worked out at -0.855%.

With `CNc1nc2c(s1)C(c1cccc(F)c1F)CC(=O)N2` (stereo not given), the Percent Effect was 45.7%.

As to `Cn1nc2c(cc1=O)CN(Cc1coc(-c3ccc(F)cc3)n1)CC2`, the Percent Effect was found to be 90.3%.

Consider `CN(C)CCN1CCCC12CCN(C(=O)c1cccn1C)CC2`, for which the Percent Effect came to 5.88%.

In the case of `Cc1cnc(C(=O)N(CCN(C)C)Cc2ccc(Cl)cc2)cn1`, the Percent Effect was 24%.

With `CCn1nc2c(cc1=O)CN(Cc1cc(C)on1)CC2`, the Percent Effect is 21.2%.

As to `Cc1nnc(N2C[C@H](C(=O)NCc3ccco3)[C@@H]3CCO[C@@H]3C2)s1`, the Percent Effect was 16.8%.

`Cc1nc(C(=O)N2CCN(S(C)(=O)=O)[C@@H]3CS(=O)(=O)C[C@@H]32)cs1`: the Percent Effect is 18.7%.

Regarding `CC(C)CC(=O)N1CC[C@@H]2[C@H](CC1)N(S(C)(=O)=O)CCS2(=O)=O`, the Percent Effect turned out to be 19.2%.

For the compound `Cc1nnc(NCC(c2ccco2)N(C)C)c(C#N)c1C` (stereo not given), the Percent Effect amounted to 54.8%.

As for `CC(C)n1nc2c(cc1=O)CN(CC1CCCCO1)CC2` (stereo not given), the Percent Effect was found to be 35.6%.

Regarding `CSc1ccc(C(CN)N2CCc3sccc3C2)cc1` (stereo not given), the Percent Effect came to 71.4%.

As for `CCN(Cc1nc2c(cnn2C)c(=O)[nH]1)Cc1ccco1`, the Percent Effect came to 15.7%.

With `Cc1cccc(CN2C(=O)CO[C@@H]3CN(Cc4nccn4C)C[C@H]32)c1`, the Percent Effect turned out to be 17.3%.

Turning to `CCCn1nc2c(cc1=O)CN(CCN1CCCC1=O)CC2`, the Percent Effect was 23.7%.

Regarding `COc1ccc(C(C)C)cc1C1CC(=O)NCc2nc(N(C)C)sc21` (stereo not given), the Percent Effect was determined as 31.2%.

In the case of `CNC(=O)CN1CCO[C@H]2CN(CC3CCOCC3)C[C@H]21`, the Percent Effect is 32%.

`Cc1ccc(NC(=O)Nc2c(O)oc3ccccc3c2=O)cc1`: the Percent Effect was found to be 6.17%.

For `Cc1cccc2c1nc(COCC(=O)O)n2-c1ccc(N)nc1`, the Percent Effect was found to be 1.67%.

With `Cn1cc(NC(=O)N2CCC(CN3CCCC3)CC2)ccc1=O`, the Percent Effect is 6.38%.

For the compound `CC(C)(C)CC(=O)Nc1ccccc1SCC(N)=O`, the Percent Effect came to 9.57%.

As to `Cc1ccc(S(=O)(=O)Nc2ccc(-n3nnn(C)c3=O)cc2)cc1`, the Percent Effect was found to be 12.2%.

For `O=C1CC(c2ccc(C(=O)O)cc2)c2ncn(-c3ccc(F)cc3)c2N1` (stereo not given), the Percent Effect was determined as 81.7%.

On to `CCCn1nc2c(cc1=O)CN(Cc1nc(-c3ccco3)no1)CC2`, for which the Percent Effect was 5.5%.

In the case of `O=c1[nH]nc(CNc2cncc(Br)c2)[nH]1`, the Percent Effect worked out at 11.1%.

As for `CCCOCC1CCN(C(=O)Cn2cccc(C(F)(F)F)c2=O)C1` (stereo not given), the Percent Effect amounted to 12%.

Regarding `CN(C)C(=O)COCC1CN(Cc2ccco2)Cc2ncn(C)c21` (stereo not given), the Percent Effect was 20.8%.

Consider `CCCS(=O)(=O)N1C[C@@H](Oc2ccccn2)[C@H]2OCCC[C@H]21`, for which the Percent Effect is 9.73%.

`CN(C)C(=O)CCCn1ccc(NC(=O)NCc2cccc(F)c2)n1`: the Percent Effect stood at 2.08%.
